Screening data (PubChem)
G9a inh = inhibitors of human histone lysine methyltransferase G9a; Q96KQ7; G9a H3K9 monomethylation, AlphaScreen, 2 h; Potency, µM (series often up to 102 µM), for inactives: top-dose activity, negative = inhibition, hits mostly inhibitors; 350,000 compounds, 8.8% hits; AID 504332; further: on the % scale 0 is the no-effect control and ±100 the full control effect; nearly all actives have a fitted effect of over 75% in size
Target sequence (Q96KQ7 913-1193 limits assumed): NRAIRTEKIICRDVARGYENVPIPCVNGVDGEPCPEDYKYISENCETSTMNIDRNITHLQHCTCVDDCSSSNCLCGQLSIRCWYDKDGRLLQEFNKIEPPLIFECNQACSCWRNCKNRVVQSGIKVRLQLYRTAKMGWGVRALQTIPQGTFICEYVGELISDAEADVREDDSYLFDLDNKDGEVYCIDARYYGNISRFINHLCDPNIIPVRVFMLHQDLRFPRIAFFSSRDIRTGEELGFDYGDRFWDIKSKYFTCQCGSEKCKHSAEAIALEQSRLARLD
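Methyltransferase reactions run at room temperature for 2 h (20 nM enzyme, 500 nM biotin-H3K9 peptide, 20 uM SAM) after a 15 min compound preincubation; product detected by AlphaScreen beads and anti-H3K9me1 antibody.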
L3MBTL1 block = inhibitors of human L3MBTL1; Potency, µM (doses to about 57.1 µM), without a hit: top-dose activity, negative = inhibition, hits mostly inhibitors; AlphaScreen L3MBTL1–H3K9me1 peptide binding; AID 485360; 230,000 compounds, 0.66% hits; further: on the % scale 0 is the no-effect control and ±100 the full control effect; nearly all actives have a fitted effect of over 60% in size
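AlphaScreen proximity signal between nickel-chelate acceptor and streptavidin donor beads (final 10 ug/mL) reports binding of 50 nM L3MBTL1 to 75 nM biotin-H3 K9me1 peptide; complex incubated with compounds 30 min at room temperature; cefsulodin titration as control.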
Sfp PPTase inh = blocks B. subtilis Sfp PPTase activity | Q9F4F7 | Biochemical Sfp PPTase activity, qHTS | Potency, µM, for the others: largest response in the series, negative = inhibition, most hits filed as inhibitors | 310,000 compounds, 3.5% hits | AID 1490;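 further: the enzyme is Sfp with the accession as filed and its product quenches rhodamine fluorescence; 0% = enzyme reaction without inhibitor and -100% = no enzyme wells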
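Buffer: 50 mM Hepes-Na pH 7.6, 10 mM MgCl2, 0.01% Nonidet P-40, 0.01% BSA. Enzyme 15 nM, pre-exposed to compound 15 min; substrates then added and fluorescence change tracked over 30 min.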
JMJD2A Tudor = JMJD2A Tudor domain (human) inhibition; O75164; AlphaScreen JMJD2A-Tudor / H3K4me3 peptide binding; Potency, µM (highest dose often 114 µM), inactives show at the highest dose activity change, negative = inhibition, actives largely listed as inhibitors; 390,000 compounds, 4.4% hits; AID 504339; further: on the % scale 0 is the no-effect control and ±100 the full control effect; nearly all actives have a fitted effect of over 50% in size
BAZ2B block = inhibitors of human BAZ2B bromodomain; Q9UIF8; AlphaScreen BAZ2B-H3K14Ac peptide displacement; AID 504333; 360,000 compounds, 4.4% hits; Potency, µM (top dose mostly 114 µM), for the others: at the highest dose activity change, negative = inhibition, usual class: inhibitors; further: on the % scale 0 is the no-effect control and ±100 the full control effect; nearly all actives have a fitted effect of over 60% in size
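Multi-concentration screen (max 110 uM) measuring displacement of acetylated histone H3 peptide from BAZ2B by AlphaScreen, using 50 nM protein, 50 nM peptide and 10 ug/mL streptavidin donor plus Ni-chelate acceptor beads.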
HP1b chromo inh = inhibitors of HP1-beta chromodomain binding to methylated histone tails | P83916 | AlphaScreen HP1-beta / biotin-H3K9me3 peptide binding | Potency, µM (series often up to 114 µM), inactives show at the top dose activity change, negative = inhibition, actives largely listed as inhibitors | 390,000 compounds, 0.56% hits; further: nearly all actives have a fitted effect of over 70% in size
Target sequence (P83916 whole entry, looked up): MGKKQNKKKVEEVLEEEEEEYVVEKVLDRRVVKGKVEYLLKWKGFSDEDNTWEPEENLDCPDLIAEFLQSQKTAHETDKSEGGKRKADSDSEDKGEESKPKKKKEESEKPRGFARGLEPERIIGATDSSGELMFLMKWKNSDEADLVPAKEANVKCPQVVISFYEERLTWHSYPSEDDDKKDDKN
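Compound inhibition of the preformed complex between 50 nM HP1-beta and 50 nM biotinylated H3K9me3 peptide was read by AlphaScreen. Buffer was PBS pH 7.4 with 0.01% Tween-20. Incubations ran 30 min at room temperature, with 10 ug/mL donor/acceptor beads.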
The depositor's hits bear a star; u = inconclusive; x = no result given; ! = not confirmed by another sample; [ ] = remark or other dose. Sampled rows, rich in hits. Any-hit rate of the full collection: about 12%. The call rests on the fitted dose curve; in most records, active means well fitted curve in the direction sought with a large enough effect; inconclusive means small, poorly fitted or top-dose-only effect, or another doubt; inactive means no such curve, though single readings can be large; an effect the other way counts as inactive or inconclusive. Potency means the concentration at half of the fitted maximal effect.

SMILES	G9a inh	L3MBTL1 block	Sfp PPTase inh	JMJD2A Tudor	BAZ2B block	HP1b chromo inh
O=C(Nc1ccccc1)Nc1cc(S(=O)(=O)N2CCOCC2)ccc1N1CCCC1	u	46%	u	-29%	1%	u
O=C(Nc1cc(S(=O)(=O)N2CCOCC2)ccc1Oc1ccc(F)cc1)C1=COCCO1	50µM*	-8%	x	-18%	-1%	10%
COc1ccc(NCc2ccc([N+](=O)[O-])s2)cc1	7.9µM*	u	-25%	56µM*	50µM*	u
Cc1nnc(NC(=O)C2CCN(C(=O)c3ccco3)CC2)s1	u	x	1%	-4%	4%	-13%
Cc1n[nH]c(=S)n1/N=C/c1ccccc1OCc1ccc(Cl)cc1Cl	13%[59 µM]	4%	4%	-11%	2%	42%
COc1ccccc1/C=C/C=N/n1c(C2CCCCC2)n[nH]c1=S	3.2µM*	-14%	-4%	u	-34%	u
CC(C)OC(=O)c1c(NC(=O)C2CC=CCC2C(=O)O)sc2c1CCCCC2 (configuration not stated)	45µM*	x	11%	-28%	u	-28%
O=C(NCC(c1ccco1)S(=O)(=O)c1cccs1)c1ccccc1 (configuration not stated)	7%[59 µM]	x	x	-11%	-3%	25%
CSc1c[n+]2c(n1C)CCC2	u	-2%	10%	32µM*	13%	6%
Nc1nnc(-c2ccccc2Cl)s1	22µM*	-2%	u	8%	2%	-19%
COc1cccc(Cn2c(=O)n(CC3CCC(C(=O)N4CCCCC4)CC3)c(=O)c3sccc32)c1 (configuration not stated)	4%[59 µM]	x	x	-32%	-24%	19%
O=C(N/C(=C\c1ccco1)C(=O)N1CCOCC1)c1ccco1	32µM*	-4%	28µM*	-6%	4%	20%
Clc1ccc(-c2csc(Nc3cccnc3)n2)cc1	u	2%	-5%	-3%	-15%	33%
COc1ccccc1-c1sc2cc3c(cc2c1C#Cc1cncn1C)OCO3	x	u	x	20µM*	x	-29%
CC(=O)NC(Cc1ccccc1)C(=O)O (configuration not stated)	-9%	10%	8%	-6%	-3%	34%
C=CCOC(=O)[C@H](O)[C@@H](O)C(=O)OCC=C	x	x	-7%	x	x	x
Cc1cc(C(=O)O)ccc1-n1c(C)cc(/C=C2\SC(=O)NC2=O)c1C	u	-16%	4%	-18%	-30%	31%
Cc1nc2c(C(=O)N(C)Cc3ccccc3)c[nH]n2c(=O)c1Cc1ccc(Cl)cc1	28%[59 µM]	x	x	-8%	7%	12%
O=C(O)[C@@H]1C[C@@H](C(=O)O)N1	24µM*!	x	u	x	x	x
CC1CCN(C(=O)c2ccc(CSc3nc4ccncc4n3Cc3ccc(F)cc3)cc2)CC1	79µM*	-1%	-3%	-20%	-8%	19%
CCOC(=O)C1CCCCN1Cc1cc(OC)ccc1OC (configuration not stated)	13µM*	x	-13%	18µM*	u	u
CC(/C=N/NC(=O)c1nnn(-c2nonc2N)c1CN(C)C)=C\c1ccco1	79µM*	x	u	-24%	-33%	-10%
CCCCOc1ccc(C2(C)NC(=O)NC2=O)cc1 (configuration not stated)	4%[59 µM]	3%	18%	16µM*	-3%	17%
Cc1ccccc1OCC(=O)N/N=C/c1cccn1C	u	-7%	14%	8%[11.4 µM]	45µM*	-18%
Cc1ccc(N(C(=O)CS(=O)CC(=O)Nc2ccc(F)cc2)C(C)C(=O)NC(C)(C)C)cc1 (configuration not stated)	71µM*	x	1%	2%	0%	15%
SMILES	G9a inh	L3MBTL1 block	Sfp PPTase inh	JMJD2A Tudor	BAZ2B block	HP1b chromo inh
COC(=O)[C@@H](NC(=O)O[C@@H]1C(=O)c2cc(Br)ccc2O[C@H]1c1ccc2c(c1)OCO2)C(C)C	x	x	-1%	x	x	x
Cc1c2cnn(CC(=O)N3CCN(c4ccc(F)cc4)CC3)c(=O)c2c(C)n1Cc1ccccc1F	-20%[59 µM]	x	x	u	u	-2%
Cc1cc(N)c2ccccc2[n+]1CCCCCCCCCC[n+]1c(C)cc(N)c2ccccc21	50µM*!	x	4.5µM*!	x	x	x
COc1cccc(NC(=O)CSc2nc(=O)[nH]c3c2CCCC3)c1	6%[59 µM]	x	x	-7%	-4%	18%
O=C(O)C1C2C=CC(CC2)C1C(=O)O (configuration not stated)	45µM*	x	40µM*	-45%[57.1 µM]	50µM*	79µM*
CCC(Sc1n[nH]c(=O)[nH]c1=O)C(=O)OCc1ccccc1 (configuration not stated)	u	x	u	-10%	0%	28%
O=C(O)c1cc2[nH]c3c(c2cc1Cl)CCCC3	2%[0.501 µM]	2%[2.29 µM]	26%	-30%	-8%	10%
O=[N+]([O-])c1cc(-c2cnc3ccccc3n2)ccc1Cl	-3%	-1%	2%	-34%	-20%	-22%
CN1CCN(/N=C/c2ccc(-c3ccccc3)cc2)CC1	71µM*	-17%	-14%	40µM*	22%	u
COc1ccccc1C(=O)N/C(=C/c1ccc(Br)cc1)C(=O)N1CCCC1	14%	-23%	-11%	50µM*	-15%	-19%
Cc1cc(O)c(C(c2ccccc2)N2CCC(C)CC2)c(=O)n1Cc1ccco1 (configuration not stated)	u	x	x	-26%	-15%	1%
Cc1cc2oc(C(=O)N(Cc3ccc(N(C)C)cc3)CC3CCCO3)c(C)c2cc1Cl (configuration not stated)	14µM*	x	x	22µM*	14µM*	-21%
COc1cccc(/C=N/n2c(-c3cc(C)[nH]n3)n[nH]c2=S)c1OC	x	-5%	-29%	1.8µM*	-36%	4%
CN(C)c1ccc(C2Nc3cccc4cccc(c34)N2)cc1	40µM*	x	-25%	u	u	u
Cc1ccc(S(=O)(=O)Nc2nc3n(n2)C(c2ccc(F)cc2)C=C(c2ccccc2)N3)cc1 (configuration not stated)	u	x	x	-7%	-15%	31%
COCCCNC(=O)C1CCN(c2nc3ccc(C)cc3[nH]2)CC1	2%[59 µM]	x	x	-2%	-1%	25%[57 µM]
[O-]/C(=C(\C(=S)Nc1ccccc1F)[n+]1ccccc1)c1ccc(OC(F)F)cc1	50µM*	x	u	-19%[11.4 µM]	-25%	11%
COc1cc(-c2noc(C)c2C#CC2(N)CCCCC2)cc(OC)c1OC	14µM*	0%	-14%	-24%	u	24%
COc1ccc(C(=O)N/C(=C\c2cn(C)c3ccccc23)C(=O)N2CCN(C)CC2)cc1	45µM*	x	-5%	-30%	-38%	41%
